From PubChem BioAssay
KCNH2 WT inh: KCNH2 (human, wildtype) channel inhibition. Q12809. U2OS, BacMam KCNH2, thallium flux FluxOr; hits give low values. activity change, % at 1.84 µM. hit rate 0.37% among 340,000;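 active = maximum activity change below -70%; inconclusive = maximum activity change between -70% and -50%; inactive = maximum activity change above -50%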; note: % is set by controls: 0 for no effect and ±100 for the full control effect
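U2OS cells were transduced with wild-type KCNH2 virus (2.03 x 10^8 / mL) for 4 h at room temperature, then cultured overnight at 37 C. Thallium flux was read with FluxOr dye. Rate constants were normalized to DMSO controls.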
Rango release inh: prevents RanGTP from dissociating the Rango-importin beta complex; Biochemical FRET Rango-importin beta, RanGTP-induced dissociation; hit rate 0.071% among 340,000; AID 540253; Potency, µM (series often up to 46.1 µM), for the others: at the highest dose activity change, negative = inhibition; note: potency is the fitted concentration of half-maximal effect; % of control where 0% means no effect; nearly all actives have a fitted effect of over 45% in size
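Compounds preincubate 5 min with complex of recombinant Rango and importin beta in PBS with 1 mM DTT. Ran (0.6 uM) loaded with 2 mM GTP plus 0.2 uM RCC1 starts dissociation; FRET is recorded 45 min later.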
KCNH2 3.1 block: blocks the human KCNH2 3.1 channel isoform; hit rate 0.95% among 340,000; U2OS KCNH2 3.1, thallium flux FluxOr; hits give low values; activity change, % (tested at about 1.8 µM);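 active = maximum activity change below -70%; inconclusive = maximum activity change from -70% to -50%; inactive = maximum activity change above -50%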;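 note: thallium influx rate constant from kinetic fluorescence after stimulation buffer; % is set by controls: 0 for no effect and ±100 for the full control effect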
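Channel expression came from 3.1 mutant virus (1.77 x 10^8 /mL) applied to suspended U2OS cells for 4 h. Flux was tracked with FluxOr dye plus Red40 quencher, and kinetic rate constants normalized to controls.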
Rango-impB inh: prevents formation of the Rango-importin beta complex; Rango CFP/YFP FRET sensor + importin beta, 45 min; Potency, µM (titrated, usually from 92.2 µM), without a hit: top-dose inhibition of complex formation; hit rate 0.031% among 340,000; AID 540263; Q14974;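 note: potency is the fitted concentration of half-maximal effect; 0% = DMSO wells and 100% = buffer wells lacking importin beta; nearly all actives have a fitted effect of over 15% in size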
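Inhibition scored from the CFP 486 nm/YFP 530 nm FRET ratio 45 min after adding 0.125 microM importin beta to 50 nM Rango biosensor preincubated 5 min with compound (room temperature, PBS with DTT, Tween-20, BSA). No-importin wells as positive control.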
Active calls of the source: *; u = inconclusive; x = no result shown. This is a sample that favours compounds with a hit; in the whole collection about 1.3% have one here. Unless noted, calls come from the whole dose curve.

SMILES | KCNH2 WT inh | Rango release inh | KCNH2 3.1 block | Rango-impB inh
Cc1ccc(NS(=O)(=O)c2cc(C(=O)N3CCc4ccccc4C3)ccc2Cl)cc1 | -261* | 0% | 0 | -2%
Cc1cccc(-c2cc3nc(C)cc(C)n3n2)c1 | -6 | -5% | -19 | 0%
CCOC(=O)Cc1csc(N/C(=N/S(=O)(=O)c2cc(Br)ccc2OCC)c2ccccc2)n1 | -261* | -10% | -170* | -2%
O=C(CSCc1ccccc1)NCCc1ccc(F)cc1 | -8 | 32% | -100* | -3%
Nc1[nH]c(=S)[nH]c(=O)c1-c1ccccc1 | -183* | 0% | 7 | -1%
CC(=O)Nc1ccc(S(=O)(=O)NCCOc2ccc(Cl)cc2C)cc1 | -120* | -5% | -190* | -2%
COc1ccc(CN(C)CC(=O)N(C)CC(=O)Nc2ccccc2Br)cc1F | 20 | -6% | 5 | -1%
CN1CCN(Cc2ccc(Sc3ccc(Cl)cc3)c([N+](=O)[O-])c2)CC1 | -96* | 23% | -90* | 2%
Nc1nc(-c2ccccc2)cn1/N=C/c1ccccc1 | -10 | 6% | -2 | 4%
CC(C)CC1C(=O)N(Cc2cn(CCC3OCCCO3)nn2)CCS(=O)(=O)N1Cc1ccc(-c2ccncc2)cc1 (centres undefined) | -139* | x | -157* | x
COc1ccc(-c2sc3ccc(N4CCOCC4)cc3c2-c2ccc(OC)c(F)c2)cc1 | -13 | 7% | -87* | -1%
Cc1ccccc1-c1nnc(SCC(=O)NCC2CCCO2)o1 (centres undefined) | 2 | 3% | 11 | 0%
COc1ccc(CCNC(=O)c2cccc(NS(=O)(=O)c3ccccc3F)c2)cc1OC | -1 | u | -2 | 0%
CCOC(=O)c1ccc(NC(=S)N(CCCN2CCCC(C)C2)Cc2cccs2)cc1 (centres undefined) | -89* | 0% | -80* | 5%
CCOC(=O)C1(CCOc2ccccc2)CCN(Cc2cccc(OC)c2O)CC1 | -102* | 2% | -113* | -5%
Cc1ccc(CNC(=O)C2CCC(=O)N(CCc3cccc(F)c3)C2)cc1 (centres undefined) | -5 | -5% | -84* | -4%
CN(C)CCN(C(=O)/C=C/c1cccs1)c1nc2ccc(Br)cc2s1 | -10 | -6% | -73* | 0%
CC(C)(C)c1ccc(Cn2c(=N)n(CC(O)c3ccco3)c3ccccc32)cc1 (centres undefined) | -85* | u | u | 2%
COc1cccc(-c2ccc(NC(=O)C3CCCN(CCCn4cccn4)C3)cc2)c1 (centres undefined) | 2 | 20% | -84* | 0%
CC(C)Cn1c(SC(C)C(=O)NC2CC2)nnc1-c1ccccc1F (centres undefined) | -1 | -6% | 5 | -1%
Cc1ccc(OC(=O)C2c3ccccc3Oc3ccccc32)cc1C | -131* | 8% | -20 | 5%
CCOC(=O)c1sc2nc(CSc3ccccc3)nc(N3CCC(C(N)=O)CC3)c2c1C | -225* | -9% | -191* | -3%
NC(=O)c1ccccc1NC(=O)NC1CCCCC1 | -3 | 0% | -71* | 0%
CCCCOc1ccc(N2CC(C(=O)NCc3ccco3)CC2=O)cc1 (centres undefined) | -3 | 3% | 4 | 0%
CC(=O)c1ccc(OC(=O)C2c3ccccc3Oc3ccccc32)cc1 | -5 | -12% | u | 2%
SMILES | KCNH2 WT inh | Rango release inh | KCNH2 3.1 block | Rango-impB inh
Cc1ccc(-c2nn3c(C)nnc3s2)cc1NC(=O)C(C)C | 5 | -20% | 1 | 6%
CCN(CC(=O)NC(C)C)C(=O)C(CCSC)NC(=O)c1ccccc1OC (centres undefined) | -5 | -9% | -10 | u
Cc1cccc(NC(=O)Cn2nnc(-c3ccc(CN4CCCC4)cc3)n2)c1C | -1 | -10% | 3 | -6%
COc1ccccc1NS(=O)(=O)c1ccc(C(=O)NCCCN2CCOCC2)cc1 | 2 | -8% | 10 | -1%
O=C(CN1CCOCC1)Nc1ccc(Br)cc1 | -15 | 0% | 9 | 0%
CCn1c(N2CCN(C(=O)/C=C/c3ccccc3)CC2)nc2ccccc21 | u | -2% | -90* | -4%
CCN1CCN(c2oc(COc3ccc(-c4ccccc4)cc3)nc2C#N)CC1 | 29 | 5% | -71* | 0%
